Screening data from PubChem.
D2 ag-1: Beta-Arrestin HTS for Positive Allosteric Modulators of the Human D2 Dopamine Receptor: Agonists; D(2) dopamine receptor (Homo sapiens), P14416; DiscoveRx PathHunter D2 beta-arrestin, luminescence, 90 min; 100% = 57 uM dopamine signal; activation, % (test concentration not listed); 360,000 compounds, 0.084% hits; AID 624465, 2012; in the data active = activation above about 40%; inconclusive = between about 15% and that limit
Target sequence (P14416 whole entry, looked up): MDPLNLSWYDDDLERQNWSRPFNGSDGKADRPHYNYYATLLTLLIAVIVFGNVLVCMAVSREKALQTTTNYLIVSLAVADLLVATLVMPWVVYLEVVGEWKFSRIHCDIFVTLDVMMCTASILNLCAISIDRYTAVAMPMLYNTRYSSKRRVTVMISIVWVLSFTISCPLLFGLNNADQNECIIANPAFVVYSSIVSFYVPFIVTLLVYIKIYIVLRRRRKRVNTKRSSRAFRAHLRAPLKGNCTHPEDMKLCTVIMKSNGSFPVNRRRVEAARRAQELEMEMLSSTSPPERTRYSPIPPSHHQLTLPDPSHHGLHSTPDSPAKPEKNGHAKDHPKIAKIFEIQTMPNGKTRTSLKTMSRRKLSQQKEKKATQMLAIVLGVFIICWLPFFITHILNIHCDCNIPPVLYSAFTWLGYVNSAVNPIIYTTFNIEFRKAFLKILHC
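Agonist mode: compounds alone added to overnight-plated D2 PathHunter cells for 90 min at 37 C, with 57 uM final dopamine (EC100) defining full response. Beta-arrestin recruitment detected by chemiluminescent reagent, read after 1 h at ambient temperature.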
D2 ag-2: HTS Assay for Allosteric Agonists of the Human D2 Dopamine Receptor: Primary Screen for Agonists | activation, % at 2 µM | 340,000 compounds, 0.53% hits | HEK293 T-REx D2 cells, calcium flux agonist mode | AID 485358, 2010;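 active = activation over 3 SD above normal in the single-dose calcium agonist read, cut at about 30% in these data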
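In this primary screen, compounds producing a positive calcium signal within 180 s of addition to tetracycline-induced, force-coupled HEK293 Trex D2 cells are flagged; cells are dye-loaded with a no-wash calcium kit beforehand.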
D2 antagonist: HTS Assay for Allosteric Antagonists of the Human D2 Dopamine Receptor: Primary Screen for Antagonists | D(2) dopamine receptor (Homo sapiens), P14416 | HEK293 TREx D2 cells, calcium flux, dopamine EC80 | inhibition, % at 10 µM | 340,000 compounds, 2% hits | AID 485344, 2010; in the data active = inhibition above about 30%; inactive = below that, where a call was filed
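Read-out: kinetic calcium fluorescence (1 cycle/s) in inducible HEK293 T-REx D2 cells after an EC80 dopamine addition that followed 180 s compound preincubation. Loss of the dopamine response indicates antagonism.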
D2 PAM-1: HTS Assay for Positive Allosteric Modulators of the Human D2 Dopamine Receptor: Primary Screen for Potentiators | HEK293 T-REx D2, calcium flux, EC20 dopamine potentiation | AID 485347, 2010 | D(2) dopamine receptor (Homo sapiens), P14416 | potentiation, % at 10 µM | 340,000 compounds, 0.34% hits;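 active = potentiation over 3 SD above the plate norm, cut at about 30% in these data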
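Tetracycline-induced Hek293 Trex D2 cells, force-coupled to calcium, loaded with no-wash calcium dye. Compound added with 180 s kinetic read for agonism, then EC20 dopamine and a further 180 s read for potentiation.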
D2 PAM-2: Beta-Arrestin HTS for Positive Allosteric Modulators of the Human D2 Dopamine Receptor: Potentiators | D(2) dopamine receptor (Homo sapiens), P14416 | DiscoveRx D2 beta-arrestin cells, luminescence, 90 min; 100% = 57 uM dopamine signal | AID 624464, 2012 | potentiation, % (test concentration not listed) | 360,000 compounds, 0.23% hits; in the data active = potentiation above about 50%; inconclusive = mostly about 30% to 49%
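PathHunter beta-arrestin assay in DiscoveRx D2 cells. Compounds were added with an EC20 of dopamine (50 nM final) for 90 min at 37 deg C. Luminescence was read 1 h after detection reagent, with 57 uM dopamine as the EC100 control.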
D3 ag: qHTS of D3 Dopamine Receptor Agonist: D3 Dopamine Receptor B-arrestin Agonist Confirmatory Assay | shares compounds with D2 ag-2 | DiscoveRx D3 beta-arrestin cells, luminescence, 90 min | Potency, µM (doses to about 76.9 µM), usual class: activators | 2,300 compounds, 4% hits | AID 720506, 2013; also: nearly all actives have a fitted effect of over 70% in size
D2 ag-3: qHTS of D3 Dopamine Receptor Agonist: D2 Dopamine Receptor B-arrestin Agonist Counterscreen | shares compounds with D2 ag-2 | DiscoveRx PathHunter D2 beta-arrestin, luminescence, 90 min; response scale: percent relative to full dopamine signal | Potency, µM (doses to about 76.9 µM), usual class: activators | 2,300 compounds, 5.9% hits | AID 720507, 2013; also: nearly all actives have a fitted effect of over 70% in size
Hits are given with their value. Only some compounds are listed: those with a hit (about 2.4% of all), similar ones and a draw of the others. Unless noted, calls follow the shape of the dose curve; as a rule, active = well fitted activation curve with a large enough effect; inconclusive = small, poorly fitted or top-dose-only effect; inactive = flat fitted curve, though single readings scatter.

CN1CCN(c2nc(-c3ccccc3Cl)nc3ccccc23)CC1 was read as D2 ag-1 inactive, D2 ag-2 inactive, D2 antagonist inactive, D2 PAM-1 inactive and D2 PAM-2 inactive.
Screening CCCn1c2ccccc2c2cnn(CC(=O)NCCCN3CCN(c4ccccc4)CC3)c(=O)c21 returned D2 ag-1 inactive, D2 ag-2 inactive, D2 antagonist 87.5, D2 PAM-1 inactive, D2 PAM-2 inactive, D3 ag inactive and D2 ag-3 inactive.
`Cc1ccc(/C=N/NC(=O)C2CC(=O)N(c3ccccc3)C2)s1` (stereo unspecified) gave D2 ag-1 inactive, D2 ag-2 inactive, D2 antagonist inactive, D2 PAM-1 inactive and D2 PAM-2 inactive.
`C#CCOc1ccc(/C=C2/C(=O)ON=C2C)cc1Br` gave D2 ag-1 inactive, D2 ag-2 inactive, D2 antagonist inactive, D2 PAM-1 inactive and D2 PAM-2 inactive.
`CC(C)Cc1nnc(NC(=O)CCC(=O)NC2CCCCCC2)s1` gave D2 ag-1 inactive, D2 ag-2 inactive, D2 antagonist inactive, D2 PAM-1 inactive and D2 PAM-2 inactive.
O=C1CCCN1CCCN1CC(C(=O)N(CCO)Cc2ccccc2)CCC1=O (stereo unspecified) was read as D2 ag-1 inactive, D2 PAM-1 inactive and D2 PAM-2 inactive.
`CCOC(=O)C1CCCN(Cc2c(Cl)cccc2Cl)C1` (stereo unspecified) gave D2 ag-1 inactive, D2 ag-2 inactive, D2 antagonist inactive, D2 PAM-1 inactive and D2 PAM-2 inactive.
`Cc1ccc(-c2cc(N)n(-c3ccc(F)cc3)n2)cc1` gave D2 ag-1 inactive, D2 ag-2 inactive, D2 antagonist inactive, D2 PAM-1 inactive and D2 PAM-2 inactive.
CCCCN1CC(=O)N2[C@H]3c4ccc(OC)cc4OC[C@@H]3[C@H](C(=O)OCC)[C@]2(C)C1=O was read as D2 ag-1 inactive, D2 ag-2 inactive, D2 antagonist inactive, D2 PAM-1 inactive, D2 PAM-2 inactive, D3 ag inactive and D2 ag-3 inactive.
`O=C(CSc1nnc(Cc2ccccc2)n1-c1ccc(Cl)cc1)N1CCOCC1` gave D2 ag-1 inactive, D2 ag-2 40, D2 antagonist inactive, D2 PAM-1 inactive, D2 PAM-2 inactive, D3 ag inactive and D2 ag-3 inactive.
CCc1nc2nc(C)c(NS(=O)(=O)c3ccc(C)cc3)c(=O)n2[nH]1 was read as D2 ag-2 inactive and D2 PAM-1 inactive.
`Cc1ccc(S(=O)(=O)N2CCCC2CNC(=O)C(=O)NC2CC2)cc1` (stereo unspecified) gave D2 ag-1 inactive, D2 ag-2 34.5, D2 antagonist inactive, D2 PAM-1 inactive, D2 PAM-2 inactive, D3 ag inactive and D2 ag-3 inactive.
`Cc1ccc(NC(=O)CN2C(=O)c3ccccc3Sc3ccc(C(=O)N4CCOCC4)cc32)cc1F` gave D2 PAM-1 inactive.
COc1ccc(C)cc1N/C(N)=N/c1nc(C)cc(C)n1 was read as D2 ag-1 inactive, D2 ag-2 inactive, D2 antagonist inactive, D2 PAM-1 inactive and D2 PAM-2 inactive.
`O=C(CN1CCN(c2ccccc2)CC1)Nc1ccc(OCc2ccccc2)cc1` gave D2 ag-1 inactive, D2 ag-2 44, D2 antagonist 55, D2 PAM-1 inactive, D2 PAM-2 inactive, D3 ag inconclusive and D2 ag-3 inactive.
